This assay is described as follows: compound effects on multiple myeloma cell viability – MM1S, calcein-AM fluorescence, 48 h, basal, profiling panel (AID 1165).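 Note: viability of MM1S multiple myeloma cells under basal unstimulated conditions; test concentration not given here.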 Particulars: higher = more signal.
Regarding `O=C1C[C@]2(c3ccc([N+](=O)[O-])cc3)C(=O)N(Cc3ccccc3)c3cc(CO)ccc3[C@H]2N1CC12CC3CC(CC(C3)C1)C2`, the z-score is 0.397.
Consider `Cc1c(NC(=O)/C(C#N)=C/C=C/c2ccc(N(C)C)cc2)c(=O)n(-c2ccccc2)n1C`, for which the z-score is 0.232.
On to `COCCOC(=O)N1C(=O)[C@@]2(c3ccccc31)[C@H](c1ccc(OCCO)cc1)N1[C@H](c3ccccc3)[C@H](c3ccccc3)OC(=O)[C@H]1[C@@H]2C(=O)Nc1nc2ccccc2s1`, for which the z-score was -1.15.
In the case of `COCCCNC(=O)[C@@]1(Sc2ccc(C)cc2)CC(=O)N(Cc2cc(C(F)(F)F)cc(C(F)(F)F)c2)[C@@H]1c1ccc(CO)cc1`, the z-score is 1.35.
For `CCCC[C@@H]1C[C@H]1[C@@H](NC(=O)c1ccccc1)c1ccc(Cl)cc1`, the z-score was -1.23.
For `CC(C)C(CO)N1C(=O)[C@]2(C)C3C(=O)OCCC/C=C\[C@H]3OC23C=CCN(c2ccc(Cl)cc2)C(=O)[C@@H]13` (stereo not given in full) the value was 0.547; for `COC(=O)[C@@]1(Cc2ccc(OC)cc2)[C@H]2c3cc(C(=O)N4CCCC4)n(CCc4cc5ccccc5[nH]4)c3C[C@H]2CN1C(=O)c1ccccc1`, -0.574; for `CCCC[C@@H]1C[C@H]1[C@@H](NC(=O)c1cccnc1)c1ccc(-c2ccccc2)cc1`, -1.14.
Regarding `[N-]=[N+]=Nc1ccccc1[C@@H]1OC(c2ccc(OCCCO)cc2)=N[C@]1(CCS(=O)(=O)c1ccccc1)C(=O)NCCN1CCOCC1`, the z-score was 0.351.
Turning to `C[C@@H](OCc1ccccc1)C1NC(=O)[C@@]23C(=O)N[C@@H](Cc4ccccc4)C2[C@H](C)[C@@]2(C)O[C@H]2C3/C=C/C/C=C\CNC(=O)CNC1=O` (stereo not given in full), the z-score is 0.125.

These data come from PubChem BioAssay.
